Reference: PubChem BioAssay (NCI)
“And” between values parts separate entries of the source, which are not always exact repeats. Equal entries are not always repeated. The panel holds about 79,000 compounds, 15% with a hit somewhere; the sample as a whole holds those more often. Values without a mark were called inactive. The source made the active and inactive calls. Cut-off read from the data, not from the text of the source: active = growth inhibition above about 70%; inactive = the rest.

Key:
[1] = NCI Yeast Anticancer Drug Screen. Data for the rad50 strain (AID 155);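 note: 0% = growth of vehicle-only cultures of the same strain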; settings: S. cerevisiae rad50 strain growth inhibition, active compounds read high; at 50.0 µM unless noted
Procedure, shortened: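 DNA repair mutant yeast, compound exposure, growth read-out; inhibition is taken relative to vehicle.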

[2] = NCI Yeast Anticancer Drug Screen. Data for the mec2-1 strain (AID 157); settings: S. cerevisiae mec2-1 strain, active compounds read high; at 50.0 µM unless noted
Procedure, shortened: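 Using mec2-1 yeast: add compound, measure growth, express inhibition versus vehicle-treated cultures.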

[3] = NCI Yeast Anticancer Drug Screen. Data for the sgs1 mgt1 strain (AID 161);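 note: 0% = growth of cultures given vehicle only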; settings: S. cerevisiae sgs1 mgt1 strain, active compounds read high; at 50.0 µM unless noted
Procedure, shortened: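 Yeast cells carrying a defined DNA-repair defect were exposed to test compounds. Growth inhibition was measured relative to vehicle-treated controls.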

[4] = NCI Yeast Anticancer Drug Screen. Data for the cln2 rad14 strain (AID 165);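 note: 0% = growth equal to vehicle treated cultures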; settings: S. cerevisiae cln2 rad14 strain, active compounds read high; at 50.0 µM unless noted
Procedure, shortened: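 Yeast strain cln2 rad14, bearing defects in cell cycle control and DNA repair, serves as the test system; values reflect growth inhibition compared with vehicle.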

[5] = NCI Yeast Anticancer Drug Screen. Data for the bub3 strain (AID 167); settings: S. cerevisiae bub3 mutant strain, active compounds read high; at 50.0 µM unless noted
Procedure, shortened: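 In this screen, a yeast mutant lacking normal mitotic checkpoint function is challenged with compound. Relative growth versus vehicle gives the inhibition value.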

[6] = NCI Yeast Anticancer Drug Screen. Data for the mlh1 rad18 strain (AID 175); settings: S. cerevisiae mlh1 rad18 strain growth inhibition, active compounds read high; at 50.0 µM unless noted
Procedure, shortened: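 Steps: expose repair-defective yeast to compound; measure growth; express inhibition against vehicle-treated controls.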

| SMILES | growth inhibition [1] | growth inhibition [2] | growth inhibition [3] | growth inhibition [4] | growth inhibition [5] | growth inhibition [6] |
| --- | --- | --- | --- | --- | --- | --- |
| CCCCCCC(=O)C/C(=N/NC(N)=S)C(=O)NC1C2CC3CC(C2)CC1C3 (stereo not given) | -14.8% | -19.2% | -48.7% | 29.4% | -2.3% | -34.5% |
| CN1OC(=O)OC(C)(c2ccccc2)C1=O (stereo not given) | 2.9% | -12.3% | -2.3% | 0.25% | 0.6% | -0.05% |
| COC(=O)c1ccc(Oc2nc3ccc(C(F)(F)F)cc3nc2-c2ccccc2)cc1 | -11.9% | -31.9% | 14.3% | -34.1% | -23.8% | -19.1% |
| CC(C)(C)OC(=O)NCC(=O)OC/C=C/c1ccccc1 | -2.7% | 1.3% | 6.65% | -8.15% | -3.6% | 6.1% |
| O=C(Cc1nc2ccccc2o1)C(=O)Nc1ccccc1C(F)(F)F | -16.5% | -4.9% | -2.8% | 7.2% | 2.75% | 17.6% |
| CC(=O)OC1CCC2(C)C(CCC3(C)C2C(=O)C=C2C4CC(C)(C(=O)O)CCC4(C)CCC23C)C1(C)C (stereo not given) | -3.8% | -9.5% | -13% | -4.25% | -5.75% | -8.5% |
| CC(C)(C)OC(=O)N1CCC2(CC1)C(=O)NCN2c1ccccc1 | 23.4% | 11.9% | -3% | 31.2% | 0.7% | -38.9% |
| C=CC(=O)OCCOCCCC | 8.75% | 5.4% | -4.7% | -21.9% | -15.1% | 4.85% |
| CC1(C)C=C(C(c2cccc([N+](=O)[O-])c2)N2CCCCC2)C(=O)c2ccccc21 (stereo not given) | -26.9% | -10.7% | -13.2% | -40.9% | -0.9% | -13.3% |
| COc1c2c(c(OC)c3ccccc13)C(=O)C1=C(CC=CC1)C2=O | 4% | 18.4% | -8.6% | -10.1% | 14.6% | 40.1% |
| NC(=O)CC(NC(=O)CCl)C(=O)O (stereo not given) | -12.3% and -15% | -24.8% and -8.15% | 2.1% | 12.4% | -0.35% | -22.4% and -16.1% |
| N#CC(c1ccccc1)c1ccc(C(c2ccccc2)(c2ccccc2)C(C#N)c2ccccc2)cc1 (stereo not given) | 17.4% | 8.55% | 13.9% | 19.3% | -4.8% | 5.1% |
| CCCCC1(N=[N+]=[N-])C(=O)C2C=CC=C3c4ccccc4N(C1=O)C32 (stereo not given) | -1.15% | -11.2% | -5.8% | -43.2% | 34.7% | 2.85% |
| O=C(O)COc1ccc(C2CCc3ccccc32)cc1 (stereo not given) | 19.7% | 7.3% | -3.85% | 16% | 8.25% | 0.7% |
| Cc1ccc(C(=O)C2C(=O)C(=O)OC2C2OC(=O)C(=O)C2C(=O)c2ccc(C)cc2)cc1 (stereo not given) | 43.8% | 25.1% | 39.5% | 31.2% | -4.55% | 42.8% |
| COc1cc2ccc(Cc3nccc4cc(OC)c(OC)cc34)cc2cc1OC | 98.4% (active) | 98.5% (active) | 99% (active) | 91% (active) | 97% (active) | 98.2% (active) |
| NC(=O)CCCO | 6.1% | -2.65% | -3.25% | 6.6% | 3.25% | 2.4% |
| CCOC(=O)c1oc2cc(O)ccc2c(=O)c1-c1ccc(OC)c(OC)c1 | 5.95% | -1.7% | 16.3% | 3.45% | 4.65% | 11.8% |
| Oc1[nH]c2ccccc2c1N=NC(=S)Nc1ccccc1 | 12.6% | 2.5% | -2.3% | -13.1% | -11.4% | -4.75% |
| CC1(C)CC[C@]2(C(=O)O)CC[C@]3(C)C(=CC[C@@H]4[C@@]5(C)CC[C@H](O)C(C)(C)[C@@H]5CC[C@]43C)[C@@H]2C1 | -3.7% | 4.4% | -7.5% | 13.2% | 0.1% | -3.9% |

| SMILES | growth inhibition [1] | growth inhibition [2] | growth inhibition [3] | growth inhibition [4] | growth inhibition [5] | growth inhibition [6] |
| --- | --- | --- | --- | --- | --- | --- |
| CC(C)(C)C(C)(C)SSC(C)(C)C(C)(C)C | 6.05% | 12.4% | 18.8% | 7.4% | 15.7% | 25.5% |
| S=c1c(-c2ccccc2)cnc2sccn12 | 40.9% | 29.8% | 8.3% | -22.6% | 19.8% | 18.4% |
| CC(O)C(=O)N(CCO)c1ccccc1 (stereo not given) | 13.4% | 1.2% | -5.5% | 3.25% | 2.2% | -21.4% |
| O=C1CC(Br)C(c2ccccc2)(c2ccccc2)O1 (stereo not given) | 32.2% | 9.4% | 33.6% | 46.3% | 14.2% | 32% |
| O=C(CC1CCCCC1)OCCOCCO | -7.9% | -5.7% | -27.6% | 3.35% | -2.85% | -3.5% |
| Cc1cc(OC(=O)c2c(-c3c(Cl)cccc3Cl)noc2C)n(-c2ccc(NC(=O)c3c(-c4c(Cl)cccc4Cl)noc3C)cc2)n1 | 36.8% | 24.8% | 19.7% | 13% | 28.1% | 25.9% |
| CN1N=C(c2ccncc2)OC1c1cccc(F)c1 (stereo not given) | -58% | -45.4% | -25.6% | 6.5% | 4.9% | -16% |
| ClC(Cl)(Cl)c1ncnc2nc[nH]c12 | -15.1% | -11.8% | 0.5% | 9.95% | -16.9% | 13.3% |
| CC1(C)OC1CS(=O)c1ccccc1 (stereo not given) | -6.1% | -5.4% | -14.5% | -17.4% | 5.5% | -42.8% |
| O=C1OCC/C1=C\c1ccc2c(c1)OCO2 | 40.4% | -26.5% | 20% | -2.85% | -10.2% | -2.4% |
| NC(=O)C(c1ccccc1)C1(O)CCCCC1 (stereo not given) | 7.7% | 5.7% | 9.7% | 6.95% | 3.2% | 11.4% |
| CC1CN=C(N(C(=O)Nc2ccccc2)C2CCCCC2)S1 (stereo not given) | -43.1% | -8.9% | -60.1% | 5.35% | -4.3% | -20% |
| O=C(c1ccc([N+](=O)[O-])cc1)N(Cc1ccccc1)Cc1ccccc1 (tested in a mixture with another compound) | -7% | 15.7% | -12.7% | -10.9% | 26.8% | 9.5% |
| Cc1cccc(C(=N)c2ccccc2Cc2cccc3ccccc23)c1C | 51% | 6.5% | 66% | 17.6% | 68.5% | 37.8% |
| N#CC(C(=O)CCC(=O)NCCc1ccccc1)c1nc2ccccc2s1 (stereo not given) | -11.9% | -6.05% | -10.8% | -10.1% | 4.8% | 4.55% |
| CCOC(OCC)C(=O)NC(Cc1ccccc1NC(=O)c1ccccc1)c1ccc2c(c1)OCO2 (stereo not given) | 35.6% | -1.05% | 3.9% | 4.8% | 3.25% | 21.4% |
| C/C(=N/NC(N)=O)C1CCc2ccccc2C1 (stereo not given) | 43% | -6.9% | 3.2% | 1.95% | 7.8% | 22.9% |
| CC(=O)NNS(=O)(=O)c1ccccc1 | 8.1% | 28.6% | 4.15% | -1.15% | -17.9% | 16.8% |
| COC1=CC(=O)C2CC=CC(CC(=O)O)C2(C)C1=O (stereo not given) | -0.95% | -2.4% | -0.35% | -21.9% | 7.3% | 4.5% |
| CCCC(=O)NC(Nc1ccc(S(=O)(=O)Nc2cc(C)on2)cc1)(C(=O)OCC)C(F)(F)F (stereo not given) | 32.8% | -18.9% | 4.75% | 18.1% | -14.4% | -40.8% |
